Source: PubChem (National Center for Advancing Translational Sciences (NCATS))
ALOX12 inhib – qHTS Assay for Inhibitors of 12-hLO (12-human lipoxygenase); hit rate 0.12% among 150,000; purified 12-hLO, xylenol orange hydroperoxide absorbance; AID 1452, 2008; Potency, µM (titrated, usually from 57.1 µM), for the others: at the top dose activity change, negative = inhibition, hits mostly inhibitors; active = well fitted inhibition curve with a large enough effect; inconclusive = small, poorly fitted or top-dose-only effect; note: potency is the fitted concentration of half-maximal effect; nearly all actives have a fitted effect of over 55% in size
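150 nM 12hLO, 25 mM Hepes pH 7.0 + 0.01% Triton X-100; cpd preinc 15 min RT; 40 uM arachidonic acid, 30 min RT; Fe-XO 30 min; A573/A405 ratio as read-out.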
HPGD block – qHTS Assay for Inhibitors of HPGD (15-Hydroxyprostaglandin Dehydrogenase); 15-hydroxyprostaglandin dehydrogenase [NAD(+)] (Homo sapiens), P15428; purified HPGD, NADH fluorescence kinetic, PGE2 substrate; Potency, µM, inactives show at the highest dose activity change, negative = inhibition, hits mostly inhibitors; hit rate 4.3% among 150,000; AID 894, 2007; note: potency is the fitted concentration of half-maximal effect
Target sequence (P15428 whole entry, looked up): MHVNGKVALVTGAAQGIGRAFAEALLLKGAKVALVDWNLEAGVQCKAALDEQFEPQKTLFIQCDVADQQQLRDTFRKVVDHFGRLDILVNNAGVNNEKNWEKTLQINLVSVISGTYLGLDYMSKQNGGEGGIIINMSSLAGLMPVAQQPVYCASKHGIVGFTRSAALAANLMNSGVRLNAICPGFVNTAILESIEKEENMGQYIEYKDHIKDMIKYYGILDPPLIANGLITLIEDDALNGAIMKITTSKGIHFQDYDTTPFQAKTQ
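NADH formation kinetics: reaction with 30 uM PGE2 and 1 mM NAD+ (final), 20 nM enzyme, Tris-HCl pH 8 with Tween 20, after 15 min compound preincubation at room temperature. Fluorescence change, last versus first of five reads.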
PNC inhibitor – High Content Assay for Compounds that inhibit the Assembly of the Perinucleolar Compartment; hit rate 3.1% among 140,000; activity change (PNC), negative = inhibition, % at 10 µM; AID 2417, 2010; PC3M PTB-GFP, PNC prevalence imaging, 16 h; hits give low values;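 active = readout at or below -70, meaning at least 70% loss of cells showing the perinucleolar compartment, a nuclear body marking cancer cells; inconclusive = readout between -30 and a set limit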;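 note: plate controls were DMSO wells for no effect and camptothecin positive control wells for full effect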
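PC3M cells stably expressing PTB-GFP, 750–1000 cells/well, treated 16 h at 37 °C with compound (23 nl of library stock), in duplicate. After paraformaldehyde fixation and Hoechst stain, imaged at 20x; PNC prevalence scored by image analysis.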
LMNA splice mod – qHTS Assay for Modulators of Lamin A Splicing. HeLa LMNA splicing GFP/RFP minigene ratio, 48 h. Potency, µM (titrated, usually from 46.1 µM), without a hit: top-dose ratio change, negative = inhibition, usual class: inhibitors. hit rate 0.01% among 200,000. AID 1487, 2009; active = well fitted inhibition curve with a large enough effect in the signal ratio, with a control signal flat, not every such curve was filed as active; inconclusive = small, poorly fitted or top-dose-only effect, or effect the other way, or a change in a side signal; the % refers to the signal ratio; note: potency is the fitted concentration of half-maximal effect
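S3 HeLa cells stably expressing lamin A-EGFP splicing minigene plus DsRed2, 600 cells/well, 48 h compound exposure at 37C. Laser-scanning cytometry; analysed as GFP (500-530 nm)/RFP (575-640 nm) total intensity ratio; 0.5% DMSO vehicle.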
ALDH1A1 inh – qHTS Assay for Inhibitors of Aldehyde Dehydrogenase 1 (ALDH1A1); Purified ALDH1A1, NADH fluorescence, propionaldehyde substrate; Potency, µM (doses to about 75.3 µM), for the others: at the highest dose activity, negative = inhibition, usual class: inhibitors; hit rate 7.3% among 220,000; AID 1030, 2008;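 note: potency is the fitted concentration of half-maximal effect; plate controls were no enzyme wells and a reference inhibitor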
Target sequence (P00352 whole entry, looked up): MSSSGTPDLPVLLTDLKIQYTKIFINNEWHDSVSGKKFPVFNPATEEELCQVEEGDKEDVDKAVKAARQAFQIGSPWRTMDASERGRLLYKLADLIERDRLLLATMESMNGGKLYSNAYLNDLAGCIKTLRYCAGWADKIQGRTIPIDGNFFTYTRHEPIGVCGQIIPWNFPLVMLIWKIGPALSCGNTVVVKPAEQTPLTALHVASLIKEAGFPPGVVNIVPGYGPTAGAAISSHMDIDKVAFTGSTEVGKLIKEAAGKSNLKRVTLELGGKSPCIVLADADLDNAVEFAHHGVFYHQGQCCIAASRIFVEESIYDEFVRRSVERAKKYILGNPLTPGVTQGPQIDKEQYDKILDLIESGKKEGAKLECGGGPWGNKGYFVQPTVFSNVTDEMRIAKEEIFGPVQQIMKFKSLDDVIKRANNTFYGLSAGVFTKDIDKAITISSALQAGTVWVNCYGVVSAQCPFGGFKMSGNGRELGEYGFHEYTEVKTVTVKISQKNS
An asterisk follows results filed as active; u = inconclusive; x = no result given; [ ] = another dose, or the depositor's remark. An excerpt weighted towards active compounds, which were near 10% of everything screened. Unless noted, calls come from the whole dose curve; as a rule, active = well fitted inhibition curve with a large enough effect (not every such curve was filed as active); inconclusive = small, poorly fitted or top-dose-only effect, or another doubt; inactive = no such curve, though single readings can be large or run the other way. Unless noted, % is set by controls: 0 for no effect and ±100 for the full control effect.

SMILES	ALOX12 inhib	HPGD block	PNC inhibitor	LMNA splice mod	ALDH1A1 inh
O=C1OC2(CCCCC2)OC(=O)C1=CNc1nc2ccccc2s1	-12%	-10%	u	2%	11µM*
CC(=O)C1=C(OC(=O)C(C)C)c2ccccc2S(=O)(=O)N1Cc1ccccc1	x	x	x	-19%[46 µM]	x
COc1ccc(N)c2c1C(=O)c1ccccc1C2=O	-2%	-2%	7	-26%	u
Cc1cccc(CSc2cn(CC(=O)N3CCOCC3)c3ccccc23)c1	0%	-10%	101	-5%	u
Cc1nn(C)c2c1c(C(F)(F)F)cc(=O)n2CC(=O)Nc1ccc(F)cc1F	x	x	x	9%[46 µM]	x
COC(=O)C1=C(C)Nc2[nH]c(=S)[nH]c(=O)c2C1c1ccc(O)cc1 (stereo not drawn)	x	x	x	x	24µM*
COCCN(C(=O)CCc1ccc(OC)cc1)c1nnc(-c2ccncc2)s1	x	x	x	x	22µM*
CC(C)C[C@H](NC(=O)C1(c2ccccc2)CCN(C(=O)[C@H]2CSCN2C(=O)OC(C)(C)C)CC1)C(=O)O	2%	0%	-114*	-4%	-4%
O=C(O)c1ccc(CN2CCOCC2)o1	x	x	x	u	4%
Cc1cc(C)c(C#N)c(SCc2ccccc2)n1	-1%	-15%	25	21%	u
Cc1cccc(N2C(=O)CC(Sc3nnc(C)s3)C2=O)c1 (stereo not drawn)	-5%	25µM*	-7	-14%	2.8µM*
CC(C)CC(=O)NC(=S)Nc1sc2c(c1C(N)=O)CCC2	x	x	x	u	1.4µM*
c1ccc(-n2c(SCc3nc(-c4cccs4)no3)nnc2-c2ccco2)cc1	-18%	32µM*	u	-17%	7.1µM*
O=C(NC(=S)Nc1ccccc1N1CCCC1)c1cccc(F)c1	x	x	x	x	8.9µM*
Cc1cccc(C(=O)N2CCc3cc(CNC(=O)c4cc5ccccc5[nH]4)ccc32)c1	x	x	x	-13%[46 µM]	x
COC(=O)N/N=C\c1c(C)nn(-c2ccccc2)c1Cl	-1%	-20%	-20	-2%	4%
CC1CCC(C(=O)NC(C(=O)N2CCc3ccccc3C2)C(C)C)CC1 (stereo not drawn)	-4%	-8%	19	2%	-15%
CC(C)(C)CC(C)(C)c1cc(O)c(O)c(CN2CCCCC2)c1	-19%[11.4 µM]	-23%	x	x	u
CCc1ccc(C(=O)CSc2n[nH]c(C)n2)cc1	-18%	35µM*	-30	0%	11µM*
O=c1c(CCc2ccccc2)nc2cnc(Oc3ccccc3)nc2n1C[C@H]1CCCO1	13%	-7%	x	x	u
OCC1OC(c2ccccc2)C=CC1Oc1ccc(C2CCCC2)cc1 (stereo not drawn)	x	x	x	x	2%[13.5 µM]
Cn1nnnc1SC1CC(=O)N(c2ccccc2)C1=O (stereo not drawn)	x	x	x	u	1.6µM*
CC(=O)[C@@H]1CC[C@@H]2[C@@H]3C[C@H](C)C4=CC(=O)CC[C@@]4(C)[C@H]3[C@H](O)C[C@]21C	-1%[25.6 µM]	2%	x	u	-18%[20.9 µM]
Cc1cc(F)ccc1NC(=O)CCS(=O)(=O)c1cc2c(cc1C)NC(=O)CO2	x	x	x	-5%[46 µM]	x
CC(=O)OC1C=C[C@]2(C)C(CC(OC(C)=O)[C@@]3(C)C4=CC(=O)OC(c5ccoc5)[C@]4(C)CCC23)C1(C)C (stereo partly drawn)	-2%	-7%	x	x	2%
SMILES	ALOX12 inhib	HPGD block	PNC inhibitor	LMNA splice mod	ALDH1A1 inh
COc1ccc(N2C(=O)CC(N3CCN(C4CCc5ccccc5C4)CC3)C2=O)cc1 (stereo not drawn)	-1%	-3%	-121*	2%	u
COc1cc(C(=O)NCCC(=O)NCCN2CCOCC2)cc(OC)c1OC	-3%	-7%	u	5%	4%
O=C(Cc1ccc(F)cc1)NC1CC(=O)N(c2ccccc2)C1 (stereo not drawn)	x	x	x	6%[46 µM]	x
O=C(CN1C(=O)C2C3c4ccccc4C(c4ccccc43)C2C1=O)Nc1ccccc1C(=O)O (stereo not drawn)	2%	-19%	-25	0%	5%
CCCOc1ccc(CSc2nc3ccccc3[nH]2)cc1	3%	-20%	74	5%	9%
O=C(CN1CCN(Cc2ccccc2)CC1)c1c[nH]c2ccccc12	2%	-7%	-1	-4%	25µM*
O=S1(=O)CCN2C=Nc3sc4c(c3C2=N1)CCCC4	5%	-24%	-6	-22%	8.9µM*
CSc1nc(C)c2c(c1C#N)CCCC2	2%	-20%	u	2%	25µM*
O=C(NC(O)C(=O)c1cccs1)c1cccnc1 (stereo not drawn)	-6%	-18%	u	0%	10µM*
COCCN1C(=O)/C(=C/c2ccc(Oc3ccc([N+](=O)[O-])cn3)c(OC)c2)SC1=Nc1ccccc1	1%	-15%	u	3%	0.4µM*
CCC(=O)N1c2ccccc2-c2nnc(SC)nc2OC1c1ccc(N(C)C)cc1 (stereo not drawn)	-3%	-5%	19	-7%	16µM*
Cn1nnnc1SCC(=O)Nc1ccccc1N1CCCCC1	-4%	5%	-7	-8%	11%
CC(/C=N/n1c(-c2ccco2)n[nH]c1=S)=C\c1ccco1	-14%	14µM*	62	-12%	32µM*
Oc1ccc(NCc2ccccc2OCc2ccccc2)cc1	-6%	14µM*	0	u	5.6µM*
COC(=O)C1=C(C(=O)OC)[C@@H]2N(Cc3ccccc3)c3ccccc3[C@@]23C[C@@H](C(=O)OC)N(S(=O)(=O)c2ccc4c(c2)OCCN4C)C3=N1	4%[11.4 µM]	-7%	x	-4%[9.22 µM]	-2%[13.5 µM]
C=C(C)CN=C1NN=C(c2cc(C)n(-c3ccc(C)cc3)c2C)CS1	-6%	-26%	7	u	13µM*
CCOC(=O)c1c(C)[nH]c(C(=O)CSc2nnc(C3CC3)n2N)c1C	2%	-10%	-14	5%	-8%
O=C(N/N=C\C=C\c1ccc2c(c1)OCO2)C1COc2cc3ccccc3cc2O1 (stereo not drawn)	-4%	u	-29	5%	u
O=C(/C=C/c1ccco1)N1CCN(c2ncccn2)CC1	-1%	-17%	-22	4%	14µM*
CCC(=O)NC1Cc2ccccc2C(c2ccccc2)C1 (stereo not drawn)	x	x	x	x	-6%
CCC(CC)NC(=O)c1cc([N+](=O)[O-])ccc1N1CCOCC1	-7%	x	1	-10%	u
C=CCc1c(C)nc(SCc2nc3ccccc3c(=O)[nH]2)[nH]c1=O	2%	2.8µM*	-23	-19%	14µM*
O=S(=O)(c1ccc(-c2csc(-c3cccnc3)n2)cc1)N1CCCCC1	-6%	28µM*	-23	-17%	u
O=C1C=C(c2cccs2)CC(c2cccs2)C1n1cnc([N+](=O)[O-])c1 (stereo not drawn)	-2%	-15%	21	8%	28µM*
CCc1nnc(SCC(=O)NC2CCCC2)nc1CC	1%	16µM*	-24	0%	12%
Cn1c(NCCCO)nc2c1c(=O)n(Cc1ccccc1F)c(=O)n2C	0%	-2%	-12	-12%	1%
C/C(CC(=O)NC12CC3CC(CC(C3)C1)C2)=N\NC(=O)Cc1cccs1	4%	-14%	-26	-2%	8.9µM*
CCNc1ncc2nc(-c3cc(F)cc(F)c3)c(=O)n(CCC#N)c2n1	x	x	x	9%	u
